This passage reports growth results from PubChem BioAssay (NCI).

Each structure is given as a SMILES string. Compounds without any hit were thinned out: in the full panel of roughly 83,000, 20% have a hit.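 Testing used 96-well plates and a 48-hour single-concentration exposure. Example: -40 means 40% of the starting cells died.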 Values without a mark were called inactive. Calls of active or inactive are those of the source. How the source made its calls: active means growth percent below 10; inactive means the rest.

This assay deals with NCI-H460 lung. The experiment in a line: NCI-60 one-dose screen, 48 h (100 = growth as untreated, 0 = no growth, -100 = all killed). The note with it: 10 µM unless noted.
With `N=C(N)c1ccc(-c2cc(Cl)cc(Cl)c2)cn1`, the growth was 96.9%.

`COc1cc(-c2nn(-c3cccc(NC(=O)c4cccc(C(F)(F)F)c4)c3)cc2-c2ccncc2)ccc1Cl`: the growth was 4.83% (active).

In the case of `CN(C)c1oc(C2OC2c2ccccc2)nc1C#N` (centres undefined), the growth is 109%.

`O=C(NNC(=O)N1c2ccccc2C=Cc2ccccc21)c1ccccc1`: the growth was 106%.

In the case of `Cc1ccc(N2CCN(C(C)C(N)=O)CC2)cc1` (centres undefined), the growth is 121%.

With `C=C(C)[C@@H]1C[C@H](O)Cc2cc(F)ccc2N1`, the growth is 101%.

In the case of `c1ccc(-c2nnc(-c3ccccn3)s2)nc1`, the growth is 102%.

For the molecule `C=C1CCC2C(C)(CO)C(O)CCC2(C)C1C/C=C1/C(=O)OCC1Oc1ccccc1C` (centres undefined), the growth is 104%.

Turning to `Cc1ccc(S(=O)(=O)C2=C3C(=C(c4ccccc4)c4ccccc43)CN(S(=O)(=O)c3ccc(C)cc3)C2)cc1`, the growth was 63.8%.

For `COc1cc(C(=O)/C=C/c2c(C)n([O-])c3ccc(C(F)(F)F)cc3[n+]2=O)cc(OC)c1OC`, the growth is 116%.

On to `COc1ccc(C(=O)n2nc(/C=C/c3ccc(O)c(OC)c3)cc2/C=C/c2ccc(O)c(OC)c2)cc1`, for which the growth is 4.37% (active).

For `COc1cc(/C=N\NC(=O)CN2CCN(c3cc4c(cc3F)c(=O)c(C(=O)N/N=C/c3cc(OC)c(OC)c(OC)c3)cn4C3CC3)CC2)cc(OC)c1OC`, the growth is -23.3% (active).

As for `CCCCCCN1CSC(=S)N(CCCCCC)C1`, the growth was 100%.

With `Cc1csc(NC(c2ccc(Br)cc2)c2c(C)nc3ccccn23)n1` (centres undefined), the growth is 98.4%.
